Test systems include NCI-H23 lung; NCI-H226 lung; NCI-H322M lung; HOP-62 NSCLC; NCI-H460 lung; HOP-92 NSCLC; NCI-H522 lung; A549/ATCC NSCLC; 786-0 renal; COLO 205 colon; DU-145 prostate; K-562 leukemia; MALME-3M melanoma; MDA-MB-231 breast; RXF 393 renal; SF-268 CNS; SF-295 CNS; SF-539 CNS; M14 melanoma.
Holding throughout (experiment): NCI-60 one-dose screen, 48 h (100 = growth as untreated, 0 = no growth, -100 = all killed)
What all share (conditions): 10 µM unless noted

Molecules are shown by their SMILES. Compounds without any hit were thinned out: in the full panel of roughly 83,000, 20% have a hit.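 Single-concentration screen, 48 h exposure, 96-well plates. Endpoint: percent growth. Below 10 = active.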 Values without a mark were called inactive. The source made the active and inactive calls.

The values below come from PubChem BioAssay (NCI).

As for `COc1cccc(-c2nn(-c3ccccc3)cc2-c2ccnc(NCCCNS(=O)(=O)c3ccc(C(F)(F)F)cc3)c2)c1`, the growth in the assay with NCI-H23 lung is 28.6%; with NCI-H226 lung, 36.6%; with NCI-H322M lung, 68.6%; with HOP-62 NSCLC, 61.3%; with NCI-H460 lung, 25.4%; with HOP-92 NSCLC, 5.37% (active). For the same compound, the growth was 17.4% in the assay on NCI-H522 lung; 24.4% in the assay on A549/ATCC NSCLC; 16.1% in the assay with 786-0 renal; -1.71% (active) with COLO 205 colon; 59.6% in the assay on DU-145 prostate; 8.17% (active) with K-562 leukemia. Also, the growth was 25.8% in the assay on MALME-3M melanoma; 6.9% (active) with MDA-MB-231 breast; -7.54% (active) in the assay on RXF 393 renal; 43.9% with SF-268 CNS; 14.5% with SF-295 CNS; 46.4% in the assay on SF-539 CNS. Also, the growth in the assay with M14 melanoma is 22.1%.

`Fc1ccc(Nc2nc(Nc3ccc(-c4nc5ccccc5[nH]4)cc3)nc(N3CCCC3)n2)cc1`: the growth in the assay with NCI-H23 lung is 75.1%; in the assay on NCI-H226 lung it was 79.9%; in the assay with NCI-H322M lung, 96%; in the assay on HOP-62 NSCLC, 78.6%; in the assay on NCI-H460 lung, 70.4%; in the assay with HOP-92 NSCLC it was 64.4%. Also, the growth is 78.8% in the assay with NCI-H522 lung; 61.2% in the assay on A549/ATCC NSCLC; 85.2% in the assay with 786-0 renal; 86% with COLO 205 colon; 93.3% in the assay on DU-145 prostate; -38.8% (active) in the assay on K-562 leukemia. Also, the growth is 85.7% with MALME-3M melanoma; 61.6% with MDA-MB-231 breast; 77.8% in the assay with RXF 393 renal; 91.2% in the assay on SF-268 CNS; 90.9% in the assay with SF-295 CNS; 81.6% in the assay on SF-539 CNS. In addition, the growth in the assay on M14 melanoma was -58.3% (active).

Consider `COc1ccc2c3c(c4ccccc4cc13)C(=O)N(CCN(C)CCN)C2=O`, for which the growth with NCI-H23 lung was -71.4% (active); in the assay on NCI-H226 lung, -67.4% (active); with NCI-H322M lung it was -44.4% (active); in the assay with HOP-62 NSCLC, -77.4% (active); with NCI-H460 lung, -69.2% (active); in the assay with HOP-92 NSCLC it was -7.66% (active). Further, the growth is -77.2% (active) in the assay on NCI-H522 lung; -78.3% (active) in the assay on A549/ATCC NSCLC; -97.9% (active) in the assay with 786-0 renal; -82.7% (active) in the assay with COLO 205 colon; -86.6% (active) with DU-145 prostate; -68% (active) in the assay on K-562 leukemia. The growth is -75.7% (active) in the assay with MALME-3M melanoma; -72.1% (active) in the assay on MDA-MB-231 breast; -94.3% (active) in the assay with RXF 393 renal; -67.5% (active) in the assay on SF-268 CNS; -88.9% (active) in the assay on SF-295 CNS; -83% (active) in the assay on SF-539 CNS. Besides, the growth in the assay with M14 melanoma was -83.2% (active).

With `C=C1C(=O)O[C@H]2[C@H]1CC/C(Cn1cc(-c3ccc(F)cc3)nn1)=C\CC[C@@]1(C)O[C@@H]21`, the growth with NCI-H23 lung is 5.71% (active); in the assay with NCI-H226 lung, -31.3% (active); in the assay with NCI-H322M lung it was 80.6%; in the assay with HOP-62 NSCLC it was 44.4%; in the assay with NCI-H460 lung, 77.4%; in the assay with HOP-92 NSCLC it was -67.7% (active). The growth was -80.4% (active) in the assay with NCI-H522 lung; 60.2% with A549/ATCC NSCLC; -71.5% (active) with 786-0 renal; -84.4% (active) in the assay on COLO 205 colon; -71.3% (active) in the assay with DU-145 prostate; -20.3% (active) in the assay with K-562 leukemia. In addition, the growth is -58.1% (active) in the assay with MALME-3M melanoma; -46.2% (active) in the assay on MDA-MB-231 breast; -68.1% (active) in the assay with RXF 393 renal; 5.29% (active) with SF-268 CNS; 86.4% in the assay with SF-295 CNS; -34.6% (active) with SF-539 CNS. In addition, in the assay on M14 melanoma, the growth was -40.3% (active).

As for `COc1ccc(/C=C/C(=O)NCCO)cc1`, the growth with NCI-H23 lung is 96.6%; with NCI-H226 lung, 97.9%; with NCI-H322M lung it was 97.6%; in the assay with HOP-62 NSCLC, 87.7%; in the assay with NCI-H460 lung, 103%; in the assay with HOP-92 NSCLC, 105%. Further, the growth in the assay with NCI-H522 lung was 82%; with A549/ATCC NSCLC, 79.7%; with 786-0 renal it was 100%; in the assay with COLO 205 colon, 112%; in the assay with DU-145 prostate, 102%; in the assay on K-562 leukemia it was 95.7%. In addition, the growth in the assay on MALME-3M melanoma is 92.3%; in the assay with MDA-MB-231 breast, 105%; in the assay on RXF 393 renal, 106%; in the assay with SF-268 CNS, 94.3%; in the assay on SF-295 CNS, 98.3%; in the assay on SF-539 CNS, 94.9%. Moreover, in the assay with M14 melanoma, the growth was 106%.

Regarding `O=Cc1nc2ccccc2[nH]1`, the growth in the assay with NCI-H23 lung was 97.9%; in the assay on NCI-H226 lung it was 97.6%; with NCI-H322M lung, 110%; in the assay with HOP-62 NSCLC, 90.1%; in the assay on NCI-H460 lung, 109%; with HOP-92 NSCLC, 86.1%. The growth is 84.8% in the assay on NCI-H522 lung; 84.5% with A549/ATCC NSCLC; 101% with 786-0 renal; 106% in the assay with COLO 205 colon; 105% in the assay on DU-145 prostate; 97.6% in the assay with K-562 leukemia. The growth in the assay on MALME-3M melanoma was 104%; in the assay with MDA-MB-231 breast it was 94.9%; with RXF 393 renal it was 112%; in the assay with SF-268 CNS, 104%; in the assay on SF-295 CNS, 101%; in the assay on SF-539 CNS it was 97.5%. For the same compound, the growth with M14 melanoma was 90.9%.

On to `COC(=O)[C@]12CC[C@@H](C)[C@H](C)[C@@H]1C1=CC(=O)[C@@H]3[C@@]4(C)C[C@@H](O)[C@H](O)[C@@]5(C)COC(=C45)C[C@@]3(C)[C@]1(C)CC2`, for which the growth in the assay on NCI-H23 lung was 76.9%; in the assay with NCI-H226 lung, 81.6%; in the assay on NCI-H322M lung it was 88.4%; in the assay with HOP-62 NSCLC, 50.8%; in the assay on NCI-H460 lung, 34.6%; in the assay with HOP-92 NSCLC, 45.6%. Also, the growth with NCI-H522 lung was 51%; in the assay on A549/ATCC NSCLC it was 41.6%; with 786-0 renal, 78.5%; in the assay with COLO 205 colon, 40.8%; in the assay with DU-145 prostate, 92.7%; with K-562 leukemia it was 14.2%. Further, the growth with MALME-3M melanoma was 68%; with MDA-MB-231 breast it was 45.8%; with RXF 393 renal it was 63.1%; in the assay on SF-268 CNS, 80.8%; with SF-295 CNS, 61.3%; in the assay with SF-539 CNS, 54.1%. In addition, the growth in the assay with M14 melanoma was 27.4%.
